This note sets out measurements from PubChem BioAssay AID2221 (Broad Institute, 2009).

Hit rate of the full screen: of about 290,000 compounds, about 2,200 (0.76%) were called active. The sample as a whole holds a higher share of actives than the screen did. Unmarked numbers belong to inactive results. No stated cut-off is given here; in the data, active means inhibition above about 30%; inconclusive means no clear call, values can overlap the other calls; inactive means below that.

The target of this assay is Protein RecA (Mycobacterium tuberculosis (strain ATCC 25618 / H37Rv)) (UniProt P9WHJ3). Nature of the assay: Mtb RecA intein splicing inhibitors, primary screen, biochemical, fluorescence, HTS (AID 2221).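 Further: 0% = vehicle wells and 100% = reference inhibitor control wells.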 Conditions: cell-free RecA intein splicing, active compounds read high, concentration not given here.
Protein RecA (Mycobacterium tuberculosis (strain ATCC 25618 / H37Rv)), sequence (P9WHJ3 whole entry, looked up): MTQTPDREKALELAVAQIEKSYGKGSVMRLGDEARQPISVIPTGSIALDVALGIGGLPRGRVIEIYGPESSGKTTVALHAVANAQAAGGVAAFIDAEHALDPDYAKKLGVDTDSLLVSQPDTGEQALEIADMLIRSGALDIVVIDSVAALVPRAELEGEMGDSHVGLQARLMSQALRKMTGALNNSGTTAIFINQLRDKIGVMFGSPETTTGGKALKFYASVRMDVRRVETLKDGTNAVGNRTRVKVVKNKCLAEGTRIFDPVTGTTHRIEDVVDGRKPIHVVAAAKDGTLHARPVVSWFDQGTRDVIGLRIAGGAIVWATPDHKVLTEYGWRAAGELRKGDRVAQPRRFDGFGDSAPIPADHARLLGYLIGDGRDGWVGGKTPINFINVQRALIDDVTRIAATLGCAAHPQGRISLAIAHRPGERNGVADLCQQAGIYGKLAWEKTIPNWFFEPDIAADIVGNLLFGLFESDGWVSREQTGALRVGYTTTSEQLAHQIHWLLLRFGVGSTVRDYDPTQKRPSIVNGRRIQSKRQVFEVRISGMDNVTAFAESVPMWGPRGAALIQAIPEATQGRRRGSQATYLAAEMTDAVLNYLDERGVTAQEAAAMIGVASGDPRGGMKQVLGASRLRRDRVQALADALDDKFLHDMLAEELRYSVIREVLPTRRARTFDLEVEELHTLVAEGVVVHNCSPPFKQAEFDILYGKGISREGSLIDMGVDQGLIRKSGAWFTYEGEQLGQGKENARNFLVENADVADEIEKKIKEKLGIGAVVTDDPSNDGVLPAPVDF
For orientation: inhibition means the drop in the measured response relative to a control, in per cent. Take `CCCc1nnc(NC(=O)CCC(=O)NC2CC2)s1`: the inhibition was -1.59%.
The value for `COc1ccccc1CN1CCCC(N2CCN(c3ccc(F)cc3)CC2)C1` (configuration not stated) was 1.51%.
To `CCN(CC)CCNC(=O)c1sc2ncn(CC(=O)Nc3ccc(C)c(Cl)c3)c(=O)c2c1C` belongs -0.641%; to `CCN(C(=O)CSc1nnnn1-c1ccccc1OC)C1CCS(=O)(=O)C1` (configuration not stated), -4.51%; to `O=C1c2oc3ccc(Br)cc3c(=O)c2C(c2cccc(F)c2)N1CCO` (configuration not stated), 1.67%.
To `COc1ccc(NC(=O)/C(Cl)=C(/Cl)S(=O)Cc2ccc(C)cc2)cn1` (configuration not stated) belongs 89% (active); to `CC(C)c1ccc(N(C(=O)c2ccco2)C(C(=O)NC2CCCC2)c2cccnc2)cc1` (configuration not stated), 2.58%; to `Cc1[nH][nH]c(=O)c1C(c1ccc2c(c1)OCO2)c1c(C)[nH][nH]c1=O`, 97.8% (active).
For `CCn1nnnc1SCC(=O)Nc1ccc(N(C)C)cc1`, the inhibition was -2.84%.
To `Cn1c(SCC(=O)c2ccccc2)ncc(C(=O)Nc2ccc(F)cc2)c1=O` belongs -0.487%.
To `COc1cc(CC(=O)N/N=C/c2ccccc2)c([N+](=O)[O-])cc1OC` belongs -1.27%; to `Cc1ccc(-c2noc(C3CCCN(C(=O)c4cccc(Cl)c4)C3)n2)o1` (configuration not stated), 1.61%.
For the compound `COc1ccccc1/C=C/C(=O)NC(=S)N1CCOCC1`, the inhibition was 1.89%.
`CC1=NN(Cc2ccccc2)C(=O)/C1=C/c1ccc(N(C)C)cc1`: the inhibition was 42.9% (active).
Take `N#Cc1c(N2CCCCC2)nc(N)c2c(N)nc(SCC(=O)O)cc12`: the inhibition is 61.1% (active).
To `COc1ccccc1/C=N\Nc1cc(C)nc(-n2nc(C)cc2C)n1` belongs 0.767%; to `Cc1cc2[nH]ncc2cc1NC(=S)NC(=O)c1ccccc1`, 38.6% (active); to `Oc1ccc(/C=N/NC2=NCCCCC2)c(O)c1`, -9.19%.
To `CNC(=O)COC(=O)c1cc(-c2ccc(OC)cc2)nc2ccccc12` belongs -2.37%; to `O=C(Cc1ccccc1)Nc1ccc(C(=O)Nc2ccccc2C(=O)O)cc1`, 0.81%.
To `C=CCn1c(SCC(=O)NCC2CCCO2)nc2sc(C)c(C)c2c1=O` (configuration not stated) belongs 0.158%.
On to `O=C(CCCN=C1NS(=O)(=O)c2ccccc21)OCC(=O)c1ccc(F)c(F)c1`, for which the inhibition was 0.337%.
To `Cc1cc(C)cc(NC(=O)C2CCN(c3nc(C)cc(C)n3)CC2)c1` belongs -1.54%; to `CCN(CCNC(=O)C1=C(C)C(=O)OC12CCC(C)CC2)c1ccccc1` (configuration not stated), -9.04%; to `O=C(OCC(=O)N(CCc1ccccc1)Cc1ccccc1)c1ccccc1[N+](=O)[O-]`, 18.8%.
Regarding `COc1ccc(NC(=O)c2cnc(NS(=O)(=O)c3ccccc3)nc2)cc1`, the inhibition is 0.334%.
Turning to `CCCOc1ccc(/C=N/NC(=O)C2CC2)c(OCCC)c1`, the inhibition is -1.61%.
Take `Cc1cccc(OCc2ccc(C(=O)Nc3ccc(F)cc3)cc2)c1`: the inhibition was -2.68%.
`Cc1ccc(NC(=O)N2CCSc3ccccc32)cc1`: the inhibition was -0.155%.
To `COCc1[nH]nc2c1C(C1C=CCCC1)C(C#N)=C(N)O2` (configuration not stated) belongs -0.266%.
To `Cc1ccc(N(Cc2cc(=O)[nH]c3ccccc23)C(=O)CCl)cc1` belongs 69.5% (active); to `CCC(C)NC(=O)CCCc1ccccc1` (configuration not stated), -3.16%; to `COc1cc(C(=S)N2CCOCC2)cc(OC)c1OC(=O)c1cc([N+](=O)[O-])cc([N+](=O)[O-])c1`, -0.59%.
To `CC(=O)N(Cc1cc(=O)[nH]c2ccccc12)c1ccc(C)cc1C` belongs 2.74%.
Consider `O=C(CCl)Nc1cccc(CP(=O)(c2ccccc2)c2ccccc2)c1`, for which the inhibition is 35.8% (active).
Take `Cc1[nH]c(C)c(S(=O)(=O)N2CCN(c3cccc(C(F)(F)F)c3)CC2)c1C(=O)N1CCCC1`: the inhibition is 0.869%.
For `CCOC(=O)N1CCN(C(c2cccnc2)c2ccc3cccnc3c2O)CC1` (configuration not stated), the inhibition was 9.76%.
